Holding throughout (assay): DAPPL (digital affinity profiling via proximity ligation, sequencing); 10 mM Tris-HCl pH 7.5, 50 mM NaCl, 1 mM DTT, 4% glycerol, room temperature, 30 min; GST-TFs on glutathione beads, 16-mer random dsDNA library, 0.1% formaldehyde crosslink after washing; high values mean tight binding
One assay addresses T1, FLI1 (Homo sapiens, UniProt Q01543 1-452).
T1 sequence: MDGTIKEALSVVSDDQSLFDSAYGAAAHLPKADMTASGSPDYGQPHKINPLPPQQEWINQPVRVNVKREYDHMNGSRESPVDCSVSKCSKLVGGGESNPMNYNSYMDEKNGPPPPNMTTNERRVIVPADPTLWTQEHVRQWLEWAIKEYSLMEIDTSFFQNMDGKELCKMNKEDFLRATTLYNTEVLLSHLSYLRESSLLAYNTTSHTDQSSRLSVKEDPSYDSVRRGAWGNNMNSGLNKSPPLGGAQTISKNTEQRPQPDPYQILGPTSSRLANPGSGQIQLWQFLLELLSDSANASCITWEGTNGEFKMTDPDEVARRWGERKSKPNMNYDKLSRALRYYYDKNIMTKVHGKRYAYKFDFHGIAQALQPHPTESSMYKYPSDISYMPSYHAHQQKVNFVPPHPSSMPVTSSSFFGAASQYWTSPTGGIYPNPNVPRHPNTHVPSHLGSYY
The following applies: protein: recombinant; tags: N-terminal GST; dsDNA, one strand shown. In a few lines: (§1)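 Sequencing on an Illumina NextSeq500 followed washing, crosslinking with 0.1% formaldehyde, proximity ligation (BsaI/T4 ligase, 1 h, 37 °C) and PCR amplification of pools that had been incubated for 30 min at room temperature with 200 nmole of a random double-stranded 16-mer DNA library in Tris/NaCl/DTT/glycerol buffer. Each pool held DNA-barcoded human transcription factors, expressed in yeast as GST fusions and captured on glutathione beads, plus a tag-only sample. Binding signal is a hexamer's read frequency for a factor divided by its frequency in the tag-only sample.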

A further assay has as its target T2, ELK1 (Homo sapiens, UniProt P19419 1-428).
T2 sequence: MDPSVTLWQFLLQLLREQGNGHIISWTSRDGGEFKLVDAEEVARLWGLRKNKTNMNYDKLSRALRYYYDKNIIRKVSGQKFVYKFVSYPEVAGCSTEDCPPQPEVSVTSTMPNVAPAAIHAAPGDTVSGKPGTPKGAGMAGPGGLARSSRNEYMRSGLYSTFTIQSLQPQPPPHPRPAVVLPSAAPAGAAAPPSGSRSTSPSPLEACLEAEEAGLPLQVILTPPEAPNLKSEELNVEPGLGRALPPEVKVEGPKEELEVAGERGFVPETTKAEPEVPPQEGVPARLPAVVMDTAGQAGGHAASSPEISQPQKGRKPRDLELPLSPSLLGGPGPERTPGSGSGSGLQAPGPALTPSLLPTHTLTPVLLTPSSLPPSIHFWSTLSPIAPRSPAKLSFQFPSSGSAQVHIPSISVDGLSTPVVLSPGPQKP
The following applies: protein: recombinant; tags: N-terminal GST; dsDNA, one strand shown. The gist of the method: as §1

The next assay concerns the target T3, GABPA (Homo sapiens, UniProt Q06546 1-454).
T3 sequence: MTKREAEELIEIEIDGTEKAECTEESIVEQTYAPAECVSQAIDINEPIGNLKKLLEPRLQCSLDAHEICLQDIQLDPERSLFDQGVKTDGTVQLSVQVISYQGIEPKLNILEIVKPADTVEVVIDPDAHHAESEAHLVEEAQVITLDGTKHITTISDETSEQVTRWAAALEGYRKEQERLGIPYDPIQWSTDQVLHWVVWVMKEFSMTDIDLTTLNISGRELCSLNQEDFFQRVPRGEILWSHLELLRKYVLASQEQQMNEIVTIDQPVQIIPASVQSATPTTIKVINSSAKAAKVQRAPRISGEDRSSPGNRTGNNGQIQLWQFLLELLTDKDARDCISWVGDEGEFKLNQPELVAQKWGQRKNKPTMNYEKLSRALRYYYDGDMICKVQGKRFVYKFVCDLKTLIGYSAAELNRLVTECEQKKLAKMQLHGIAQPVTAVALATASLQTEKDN
The following applies: protein: recombinant; tags: N-terminal GST; dsDNA, one strand shown. The gist of the method: as §1

In a further assay the target is T4, ERG (Homo sapiens, UniProt P11308 1-479).
T4 sequence: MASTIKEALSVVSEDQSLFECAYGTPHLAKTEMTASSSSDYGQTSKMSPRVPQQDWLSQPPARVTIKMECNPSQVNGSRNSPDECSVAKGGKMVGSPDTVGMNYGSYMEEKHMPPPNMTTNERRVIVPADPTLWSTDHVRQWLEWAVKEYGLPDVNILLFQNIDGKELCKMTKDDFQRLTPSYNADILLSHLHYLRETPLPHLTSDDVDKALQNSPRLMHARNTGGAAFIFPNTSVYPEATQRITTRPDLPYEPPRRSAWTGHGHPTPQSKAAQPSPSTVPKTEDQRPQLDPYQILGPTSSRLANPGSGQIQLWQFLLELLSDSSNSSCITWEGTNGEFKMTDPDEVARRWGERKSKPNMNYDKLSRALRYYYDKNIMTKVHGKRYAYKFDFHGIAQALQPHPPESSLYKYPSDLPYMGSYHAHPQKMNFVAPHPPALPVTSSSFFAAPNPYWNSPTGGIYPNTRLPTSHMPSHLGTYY
The following applies: protein: recombinant; tags: N-terminal GST; dsDNA, one strand shown. The gist of the method:
as §1

A further assay has as its target ELF1 (Homo sapiens, UniProt P32519 1-619). The settings on record: protein: recombinant; tags: N-terminal GST; dsDNA, one strand shown. In a few lines:
as §1

A further assay concerns the target T5, EHF (Homo sapiens, UniProt Q9NZC4 1-300).
T5 sequence: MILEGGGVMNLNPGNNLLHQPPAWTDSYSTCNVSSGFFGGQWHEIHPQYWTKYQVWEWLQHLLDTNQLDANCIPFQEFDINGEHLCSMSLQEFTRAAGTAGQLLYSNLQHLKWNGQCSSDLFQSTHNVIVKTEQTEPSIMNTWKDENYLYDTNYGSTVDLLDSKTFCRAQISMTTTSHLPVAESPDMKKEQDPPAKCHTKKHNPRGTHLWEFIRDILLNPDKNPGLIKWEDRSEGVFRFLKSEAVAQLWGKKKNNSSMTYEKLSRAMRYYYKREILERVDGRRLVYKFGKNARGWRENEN
The settings on record: protein: recombinant; tags: N-terminal GST; dsDNA, one strand shown. The gist of the method:
as §1

The target in another assay is SPI1 (Homo sapiens, UniProt P17947 1-270). The following applies: protein: recombinant; tags: N-terminal GST; dsDNA, one strand shown. In a few lines:
as §1

In another assay the target is T6, ELK3 (Homo sapiens, UniProt P41970 1-407).
T6 sequence: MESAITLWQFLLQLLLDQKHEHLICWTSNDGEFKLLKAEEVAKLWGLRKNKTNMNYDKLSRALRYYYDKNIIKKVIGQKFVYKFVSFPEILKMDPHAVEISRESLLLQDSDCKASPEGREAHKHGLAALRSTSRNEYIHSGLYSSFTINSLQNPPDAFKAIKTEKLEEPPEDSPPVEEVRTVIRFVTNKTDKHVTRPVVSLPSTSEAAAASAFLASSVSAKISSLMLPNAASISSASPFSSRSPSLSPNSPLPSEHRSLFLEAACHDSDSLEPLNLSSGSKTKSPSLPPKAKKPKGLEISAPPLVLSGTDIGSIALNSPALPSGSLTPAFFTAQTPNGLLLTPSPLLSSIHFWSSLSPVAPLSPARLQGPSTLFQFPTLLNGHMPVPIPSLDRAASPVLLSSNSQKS
The following applies: protein: recombinant; tags: N-terminal GST; dsDNA, one strand shown. The gist of the method:
as §1

In another assay the target is T7, FEV (Homo sapiens, UniProt Q99581 1-238).
T7 sequence: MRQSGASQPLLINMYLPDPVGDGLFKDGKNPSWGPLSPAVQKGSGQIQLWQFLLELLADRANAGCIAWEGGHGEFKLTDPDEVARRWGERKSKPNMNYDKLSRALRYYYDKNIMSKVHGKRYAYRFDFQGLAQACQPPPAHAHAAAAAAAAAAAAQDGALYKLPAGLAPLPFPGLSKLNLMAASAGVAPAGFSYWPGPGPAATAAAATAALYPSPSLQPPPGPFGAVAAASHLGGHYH
The following applies: protein: recombinant; tags: N-terminal GST; dsDNA, one strand shown. The gist of the method: as §1

The target of a further assay is ETV5 (Homo sapiens, UniProt P41161 1-510). The settings on record: protein: recombinant; tags: N-terminal GST; dsDNA, one strand shown. The gist of the method:
as §1

For another assay, the target named is HSF1 (Homo sapiens, UniProt Q00613 1-529). The settings on record: protein: recombinant; tags: N-terminal GST; chain copies: 3; dsDNA, one strand shown. The gist of the method: as §1
The next assay deals with T8, SPIC (Homo sapiens, UniProt Q8N5J4 1-248).
T8 sequence: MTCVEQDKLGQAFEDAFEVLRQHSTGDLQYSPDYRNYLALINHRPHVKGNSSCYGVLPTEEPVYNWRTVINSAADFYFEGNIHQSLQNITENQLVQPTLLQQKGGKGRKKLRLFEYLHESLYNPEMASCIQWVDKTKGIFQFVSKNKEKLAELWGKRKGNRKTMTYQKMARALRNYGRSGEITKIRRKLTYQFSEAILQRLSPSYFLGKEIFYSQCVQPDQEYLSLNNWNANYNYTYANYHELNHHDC
The settings on record: protein: recombinant; tags: N-terminal GST; dsDNA, one strand shown. In a few lines: as §1

For another assay, the target named is ELF4 (Homo sapiens, UniProt Q99607 1-663). The following applies: protein: recombinant; tags: N-terminal GST; dsDNA, one strand shown. In a few lines: as §1
For the next assay, the target named is T9, ELK4 (Homo sapiens, UniProt P28324-2 1-405).
T9 sequence: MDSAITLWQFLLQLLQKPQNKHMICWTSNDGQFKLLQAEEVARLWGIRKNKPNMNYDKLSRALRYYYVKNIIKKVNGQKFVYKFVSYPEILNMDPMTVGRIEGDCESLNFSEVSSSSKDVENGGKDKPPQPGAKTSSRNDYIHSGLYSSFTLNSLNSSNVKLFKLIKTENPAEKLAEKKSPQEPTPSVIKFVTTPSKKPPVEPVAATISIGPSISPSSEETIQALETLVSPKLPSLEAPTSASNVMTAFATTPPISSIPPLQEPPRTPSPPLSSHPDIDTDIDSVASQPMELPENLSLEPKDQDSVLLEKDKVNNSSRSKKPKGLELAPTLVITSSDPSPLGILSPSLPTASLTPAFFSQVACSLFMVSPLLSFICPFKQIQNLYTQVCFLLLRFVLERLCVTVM
The settings on record: protein: recombinant; tags: N-terminal GST; dsDNA, one strand shown. The gist of the method: as §1

A further assay concerns the target T10, ETV2 (Homo sapiens, UniProt O00321 1-342).
T10 sequence: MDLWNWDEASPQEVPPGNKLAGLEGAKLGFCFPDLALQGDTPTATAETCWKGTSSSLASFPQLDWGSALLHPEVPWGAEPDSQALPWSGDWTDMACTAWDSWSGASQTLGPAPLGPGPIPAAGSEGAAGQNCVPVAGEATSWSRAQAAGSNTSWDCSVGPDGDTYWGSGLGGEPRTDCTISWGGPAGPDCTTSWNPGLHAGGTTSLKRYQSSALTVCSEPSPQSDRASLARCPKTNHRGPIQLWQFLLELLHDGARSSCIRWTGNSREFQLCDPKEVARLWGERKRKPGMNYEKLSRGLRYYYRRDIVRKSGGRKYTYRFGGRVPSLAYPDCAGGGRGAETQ
The settings on record: protein: recombinant; tags: N-terminal GST; dsDNA, one strand shown. In a few lines: as §1

In a further assay the target is T11, ELF3 (Homo sapiens, UniProt P78545 1-371).
T11 sequence: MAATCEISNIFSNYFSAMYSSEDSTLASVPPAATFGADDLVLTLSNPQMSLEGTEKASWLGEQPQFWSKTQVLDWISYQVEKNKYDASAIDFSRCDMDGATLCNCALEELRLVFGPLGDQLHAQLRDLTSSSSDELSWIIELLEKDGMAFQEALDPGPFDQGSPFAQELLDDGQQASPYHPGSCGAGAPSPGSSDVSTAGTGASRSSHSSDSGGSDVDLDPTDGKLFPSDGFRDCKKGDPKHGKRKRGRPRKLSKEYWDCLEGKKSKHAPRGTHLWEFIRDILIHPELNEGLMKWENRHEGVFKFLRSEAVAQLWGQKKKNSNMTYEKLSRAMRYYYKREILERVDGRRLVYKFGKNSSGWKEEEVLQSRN
The following applies: protein: recombinant; tags: N-terminal GST; dsDNA, one strand shown. The gist of the method: as §1

Another assay has as its target CRX (Homo sapiens, UniProt O43186 1-299). The following applies: protein: recombinant; tags: N-terminal GST; dsDNA, one strand shown. In a few lines:
as §1

A further assay has as its target ETV1 (Homo sapiens, UniProt P50549 1-477). The following applies: protein: recombinant; tags: N-terminal GST; dsDNA, one strand shown. The gist of the method:
as §1

Chain of CRX (O43186 whole entry): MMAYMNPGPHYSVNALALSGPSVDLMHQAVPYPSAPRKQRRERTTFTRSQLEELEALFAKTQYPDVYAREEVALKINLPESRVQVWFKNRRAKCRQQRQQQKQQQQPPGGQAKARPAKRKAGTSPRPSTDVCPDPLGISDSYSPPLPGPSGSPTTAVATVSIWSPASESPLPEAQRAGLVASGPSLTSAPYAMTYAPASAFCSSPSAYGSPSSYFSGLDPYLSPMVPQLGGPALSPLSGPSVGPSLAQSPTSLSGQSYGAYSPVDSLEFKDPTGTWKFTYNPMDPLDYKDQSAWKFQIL
Chain of ELF1 (P32519 whole entry): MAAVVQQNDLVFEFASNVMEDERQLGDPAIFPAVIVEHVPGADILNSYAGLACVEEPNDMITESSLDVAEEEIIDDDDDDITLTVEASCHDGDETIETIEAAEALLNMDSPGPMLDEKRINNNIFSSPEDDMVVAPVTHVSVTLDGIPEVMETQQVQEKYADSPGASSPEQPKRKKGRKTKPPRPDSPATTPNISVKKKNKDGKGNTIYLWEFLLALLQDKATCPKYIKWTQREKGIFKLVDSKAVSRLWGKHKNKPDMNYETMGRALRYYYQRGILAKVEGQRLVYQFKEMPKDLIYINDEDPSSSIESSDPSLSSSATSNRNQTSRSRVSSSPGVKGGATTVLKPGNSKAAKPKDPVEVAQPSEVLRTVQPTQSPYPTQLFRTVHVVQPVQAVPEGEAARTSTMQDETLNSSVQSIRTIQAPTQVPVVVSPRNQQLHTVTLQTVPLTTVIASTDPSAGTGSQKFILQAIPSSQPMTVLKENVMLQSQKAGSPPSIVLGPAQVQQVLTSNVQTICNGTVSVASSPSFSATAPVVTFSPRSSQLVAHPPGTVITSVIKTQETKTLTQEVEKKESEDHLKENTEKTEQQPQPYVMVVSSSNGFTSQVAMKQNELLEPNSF
Chain of ETV1 (P50549 whole entry): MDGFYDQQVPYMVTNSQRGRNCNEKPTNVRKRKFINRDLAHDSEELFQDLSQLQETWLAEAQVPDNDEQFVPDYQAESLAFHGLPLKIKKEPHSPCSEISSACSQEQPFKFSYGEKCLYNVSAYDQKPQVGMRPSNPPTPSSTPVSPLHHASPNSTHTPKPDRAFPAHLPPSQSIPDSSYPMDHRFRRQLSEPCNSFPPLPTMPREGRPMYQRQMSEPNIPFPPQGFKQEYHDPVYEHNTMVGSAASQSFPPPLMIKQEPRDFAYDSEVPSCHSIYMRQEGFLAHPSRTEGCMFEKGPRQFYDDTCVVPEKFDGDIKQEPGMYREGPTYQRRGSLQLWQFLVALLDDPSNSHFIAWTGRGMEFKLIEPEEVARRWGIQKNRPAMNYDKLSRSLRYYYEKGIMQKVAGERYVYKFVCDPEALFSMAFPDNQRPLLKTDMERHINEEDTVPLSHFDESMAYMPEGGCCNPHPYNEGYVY
Chain of ELF4 (Q99607 whole entry): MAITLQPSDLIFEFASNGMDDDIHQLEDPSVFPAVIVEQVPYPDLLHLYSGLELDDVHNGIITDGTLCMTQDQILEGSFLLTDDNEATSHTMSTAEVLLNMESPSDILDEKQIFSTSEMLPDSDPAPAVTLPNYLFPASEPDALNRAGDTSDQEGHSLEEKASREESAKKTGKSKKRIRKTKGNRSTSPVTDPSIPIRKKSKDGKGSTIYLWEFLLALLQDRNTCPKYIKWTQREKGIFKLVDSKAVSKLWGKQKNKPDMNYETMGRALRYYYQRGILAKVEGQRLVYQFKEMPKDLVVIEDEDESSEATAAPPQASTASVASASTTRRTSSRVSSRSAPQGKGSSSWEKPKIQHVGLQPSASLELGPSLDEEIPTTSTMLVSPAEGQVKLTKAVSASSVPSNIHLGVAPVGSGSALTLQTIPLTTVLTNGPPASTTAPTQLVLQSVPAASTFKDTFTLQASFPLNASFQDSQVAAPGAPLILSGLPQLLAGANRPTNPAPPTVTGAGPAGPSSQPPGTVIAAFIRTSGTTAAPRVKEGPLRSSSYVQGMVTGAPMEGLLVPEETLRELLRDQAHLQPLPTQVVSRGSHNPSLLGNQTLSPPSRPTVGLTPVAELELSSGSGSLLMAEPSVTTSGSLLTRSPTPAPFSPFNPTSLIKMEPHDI
Chain of HSF1 (Q00613 whole entry): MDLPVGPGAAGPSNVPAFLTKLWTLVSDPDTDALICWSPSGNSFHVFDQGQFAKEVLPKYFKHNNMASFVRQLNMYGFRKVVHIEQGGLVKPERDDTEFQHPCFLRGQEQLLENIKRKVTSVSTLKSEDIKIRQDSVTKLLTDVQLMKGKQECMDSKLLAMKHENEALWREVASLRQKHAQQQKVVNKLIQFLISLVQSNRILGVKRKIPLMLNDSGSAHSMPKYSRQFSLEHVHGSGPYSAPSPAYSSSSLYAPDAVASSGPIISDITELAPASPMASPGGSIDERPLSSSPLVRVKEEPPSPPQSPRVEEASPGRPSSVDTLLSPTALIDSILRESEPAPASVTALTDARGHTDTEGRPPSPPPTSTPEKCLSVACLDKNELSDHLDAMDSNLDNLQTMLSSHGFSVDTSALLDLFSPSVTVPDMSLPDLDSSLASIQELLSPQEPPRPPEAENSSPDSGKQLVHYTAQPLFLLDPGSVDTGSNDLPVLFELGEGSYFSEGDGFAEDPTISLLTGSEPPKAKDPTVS
Chain of ETV5 (P41161 whole entry): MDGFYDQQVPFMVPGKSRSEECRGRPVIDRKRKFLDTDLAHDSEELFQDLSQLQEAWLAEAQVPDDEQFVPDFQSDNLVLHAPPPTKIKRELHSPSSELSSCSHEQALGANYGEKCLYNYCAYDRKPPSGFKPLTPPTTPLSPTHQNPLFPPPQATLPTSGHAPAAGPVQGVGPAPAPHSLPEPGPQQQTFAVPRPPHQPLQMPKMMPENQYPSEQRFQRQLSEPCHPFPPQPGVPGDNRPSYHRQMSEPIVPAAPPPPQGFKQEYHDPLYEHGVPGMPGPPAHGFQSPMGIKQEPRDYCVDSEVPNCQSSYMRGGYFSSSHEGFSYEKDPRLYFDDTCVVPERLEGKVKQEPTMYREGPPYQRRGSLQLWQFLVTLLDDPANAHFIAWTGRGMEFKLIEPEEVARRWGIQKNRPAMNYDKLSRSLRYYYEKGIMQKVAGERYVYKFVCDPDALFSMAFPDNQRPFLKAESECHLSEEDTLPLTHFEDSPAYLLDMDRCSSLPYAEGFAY

AAGCAG: the binding signal with FLI1 is 1.1 fold enrichment (6-mer frequency, TF over GST control); in the assay with ELK1 it was 1.14 fold enrichment (6-mer frequency, TF over GST control); in the assay with GABPA it was 1.13 fold enrichment (6-mer frequency, TF over GST control); in the assay with ERG it was 1.11 fold enrichment (6-mer frequency, TF over GST control); with ELF1, 1.12 fold enrichment (6-mer frequency, TF over GST control); with EHF, 1.12 fold enrichment (6-mer frequency, TF over GST control). Also, the binding signal with SPI1 is 1.24 fold enrichment (6-mer frequency, TF over GST control); with ELK3 it was 1.23 fold enrichment (6-mer frequency, TF over GST control); with FEV it was 1.09 fold enrichment (6-mer frequency, TF over GST control); in the assay with ETV5 it was 1.18 fold enrichment (6-mer frequency, TF over GST control); in the assay with HSF1, 1.05 fold enrichment (6-mer frequency, TF over GST control); with SPIC, 1.09 fold enrichment (6-mer frequency, TF over GST control). Further, the binding signal is 1.12 fold enrichment (6-mer frequency, TF over GST control) with ELF4; 1.06 fold enrichment (6-mer frequency, TF over GST control) with ELK4; 1.13 fold enrichment (6-mer frequency, TF over GST control) in the assay with ETV2; 1.04 fold enrichment (6-mer frequency, TF over GST control) with ELF3; 1.11 fold enrichment (6-mer frequency, TF over GST control) with CRX; 1.19 fold enrichment (6-mer frequency, TF over GST control) with ETV1.

Values taken from PMC7862700, “An all-to-all approach to the identification of sequence-specific readers for epigenetic DNA modifications on cytosine”.
